# Assay outcomes as filed in PubChem BioAssay.
# Integrin act MD – qHTS for Activators of Integrin-Mediated Alleviation for Muscular Dystrophy; alpha7betagal myoblasts, beta-gal FDG fluorescence, 48 h; hit rate 0.064% among 350,000; Potency, µM (doses to about 38.3 µM), without a hit: at the top dose activation, most hits filed as activators;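 also: potency is read from the fitted curve at half-maximal effect; 100% = response of the positive control SU9516; nearly all actives have a fitted effect of over 60% in size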
#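 alpha7betagal+/- myoblasts (passage 13, 250/well) treated 48 h at 37C with compounds at 1:260 dilution of DMSO stock. Lysed, then beta-galactosidase activity read as FDG fluorescence (ex 480/em 540) after 30 min, with pre-read for autofluorescence.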
# RORg inh – qHTS for inhibitors of ROR gamma transcriptional activity | Drosophila S2 Gal4-RORgamma UAS-luciferase reporter, 20 h | Potency, µM (titrated, usually from 53.6 µM), for the others: top-dose activity change, negative = inhibition, usual class: inhibitors | hit rate 5.4% among 310,000; also: potency is read from the fitted curve at half-maximal effect; % is scaled to controls: 0 for no effect and ±100 for the full control effect; nearly all actives have a fitted effect of over 60% in size
#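 Using a luciferase readout, inhibitors were identified by reduced reporter activity in Drosophila cells coexpressing a copper-inducible Gal4–ROR gamma fusion and UAS-driven Photinus luciferase, incubated 20 hr after 700 uM copper sulfate.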
# VP16 counter – VP16 counterscreen qHTS for inhibitors of ROR gamma transcriptional activity. hit rate 3.5% among 310,000. Potency, µM (series often up to 53.6 µM), for inactives: at the top dose activity, negative = inhibition, hits mostly inhibitors. Drosophila S2 Gal4-VP16 UAS-luciferase, luminescence, 20 h;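 also: Gal4-VP16 expression switched on by copper sulfate through the metallothionein promoter; potency is read from the fitted curve at half-maximal effect; % is scaled to controls: 0 for no effect and ±100 for the full control effect; nearly all actives have a fitted effect of over 50% in size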
# Giardia killer – Small Molecules that selectively kill Giardia lamblia: qHTS; activity change, % at 7.66 µM, hits read low; Giardia lamblia trophozoite viability; hit rate 0.15% among 340,000; in the data active = activity change below about -80%; inconclusive = between about -30% and that limit;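 also: parasites exposed to compound for two days anaerobically before the ATP read; % is scaled to controls: 0 for no effect and ±100 for the full control effect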
#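 Viability, read as ATP luminescence: trophozoites at 100 cells/well, compound added, 48 hrs anaerobic at 37 deg C, then 15-30 min room-temperature development before reading.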
# ERG Ets-DNA blk – qHTS for Small Molecule Inhibitors of the ERG Ets/DNA interaction. hit rate 0.028% among 370,000. Potency, µM (highest dose often 76.9 µM), inactives show at the top dose FP activity, negative = inhibition, actives largely listed as inhibitors. fluorescence polarization, His-ERG Ets domain / labelled DNA. Transcriptional regulator ERG (Homo sapiens), P11308. AID 624246, 2012; active = well fitted inhibition curve with a large enough effect in the polarisation, with a control signal flat; inconclusive = small, poorly fitted or top-dose-only effect, or effect the other way, or a change in a side signal; inactive = no such curve, though single readings can be large or run the other way; the % refers to the polarisation;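 also: polarization taken with two DNA probes labelled with fluorescein and Texas red; potency is read from the fitted curve at half-maximal effect; % of control where 0% means no effect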
# Target sequence (P11308 whole entry, looked up, the tested form may be a part): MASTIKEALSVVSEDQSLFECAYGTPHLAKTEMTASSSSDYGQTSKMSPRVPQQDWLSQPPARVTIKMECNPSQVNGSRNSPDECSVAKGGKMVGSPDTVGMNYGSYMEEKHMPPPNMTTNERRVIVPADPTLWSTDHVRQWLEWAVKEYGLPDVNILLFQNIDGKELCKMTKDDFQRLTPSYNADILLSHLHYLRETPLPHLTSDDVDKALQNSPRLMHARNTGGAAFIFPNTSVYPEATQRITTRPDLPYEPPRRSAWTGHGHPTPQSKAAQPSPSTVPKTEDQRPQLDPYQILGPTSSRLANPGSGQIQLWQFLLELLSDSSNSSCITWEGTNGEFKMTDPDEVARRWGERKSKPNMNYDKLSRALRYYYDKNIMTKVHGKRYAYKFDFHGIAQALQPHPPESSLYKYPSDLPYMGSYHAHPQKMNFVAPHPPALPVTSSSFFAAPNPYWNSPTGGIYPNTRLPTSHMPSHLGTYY
#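 His-tagged ERG Ets domain (1 uM in the protein solution; 300mM KCl, 50mM Tris-HCl, 1mM EDTA, 1mM DTT, pH 7.5) received compound, then a probe mix of 5 nM fluorescein-DNA and 100nM Texas-615-DNA. Fluorescence polarization was read for both dyes.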
# The depositor's hits bear a star; ? = inconclusive; . = no result given; [ ] = dose if it differs, or a comment. Many of the other results were omitted from the sample, so hits are more common in it than they were. Unless noted, calls follow the shape of the dose curve; as a rule, active = well fitted curve in the direction sought with a large enough effect; inconclusive = small, poorly fitted or top-dose-only effect, or another doubt; inactive = no such curve, though single readings can be large; an effect the other way counts as inactive or inconclusive.
SMILES,Integrin act MD,RORg inh,VP16 counter,Giardia killer,ERG Ets-DNA blk
C/C(=N\NC(N)=S)c1ccc(Cl)s1,-26%,1.4µM*,5µM*,2,-3%
COc1cccc(CC(=O)Nc2nc3ccccc3[nH]2)c1,-1%,?,-28%[10 µM],5,-16%
C=CCNC(=S)N(C1CCCCC1)C1CCCCC1,-47%,10µM*,2%,2,1%
Cc1ccc(-n2nc3c(N4CCC(C(=O)NCc5ccccc5C)CC4)nnc(C)c3c2C)cc1,-65%,13µM*,?,10,16%
CCN(CC)CCNC(=O)c1ccc(NC(=O)c2cccc(S(=O)(=O)Nc3ccc(C)cc3)c2)cc1,21%,-105%,16µM*,-18,6%
Fc1cccc2sc(Nc3nc4cc5c(cc4s3)OCCO5)nc12,-21%,5.6µM*,11µM*,-6,7%
COc1ccc(Cl)cc1NC(=S)NCCO,-2%,4%,-6%,-5,-2%
COC(=O)N[C@@H](c1cccc(C)c1)C(C(C)=O)C(=O)OC (some centres undefined),.,8%,-5%,.,.
CC1(C)S/C(=N/N=C/c2cccs2)NC1=O,20%,0.79µM*,5µM*,-5,0%
NC(=O)CSc1nnc(COc2ccccc2)n1C1CCCCC1,3%,14%,2%,5,-7%
CCCCC(=O)Nc1ccc(N2CCCC2)cc1,22%,.,.,13,0%
O=C(COc1ccccc1)NNc1c2ccccc2nc2ccccc12,-21%,13%,-12%,18,-1%
C=C(C)C(=O)Nc1cccc(C2=NOC3(C2)C[C@H](C(N)=O)N(C(=O)c2ccccc2C(=O)c2ccccc2)C3)c1 (some centres undefined),2%,16%,-13%,3,9%
COc1ccc(CNc2nc(=S)[nH]c3cc(OC)c(OC)cc23)cc1,-21%,16µM*,?,3,-6%
CCN(CCCNC(=O)C1CCC(=O)N1C(C)C)c1cccc(C)c1 (centres undefined),19%,-11%,12%,4,6%
CCN(CC)S(=O)(=O)c1ccc2c(c1)N(CC(=O)NCCc1ccc(OC)c(OC)c1)C(=O)CO2,.,.,.,.,0%
Cc1ccccc1C(=O)N1CCN(c2ccc(NC(=S)NC(=O)c3cccs3)cc2)CC1,2%,2.8µM*,5.6µM*,37,7%
O=C(NNc1nc(-c2ccccc2)cs1)c1cccs1,11%,7.9µM*,?,11,2%
COc1cccc(CC2(CO)CCCN(Cc3ccc(CO)o3)C2)c1 (centres undefined),0%,8%,1%,8,-7%
Cc1cc(=O)[nH]c2c(N=Nc3ccc(O)cc3)c(N)nn12,4%,?,?,13,1%
CC(C)NC(=S)N/N=C/c1ccccc1[N+](=O)[O-],11%,1.8µM*,5.6µM*,11,-3%
N#Cc1ccc(C(=O)Nc2nc3ccccc3[nH]2)cc1,0%,3.5µM*,7.1µM*,-8,0%
CN(c1ccccc1)S(=O)(=O)c1ccc(NC(=S)NC(=O)c2ccccc2)cc1,-32%,18µM*,?,12,6%
COc1ccc(C2C(=O)N(C3CCC(C)CC3)CC(=O)N2C2CCCC2)cc1OC (centres undefined),.,.,.,.,-1%
O=C(CCN1CCOCC1)c1ccc(Br)cc1,-50%,?,13µM*,2,-4%
CO[C@H]1COC(=O)[C@@H](C)COC(=O)[C@@H](COCc2ccccc2)NC(=O)C/C=C\[C@H]1C,.,-7%[10 µM],2%[10 µM],.,.
COc1ccc(/C=N/Nc2cc(C)nc3ccccc23)cc1,-48%,?,?,-14,12%
COc1ccc(C(=O)CC(=O)C(=O)Nc2ccc(OC)c(Cl)c2)cc1,3%,-7%,9%,-24,-10%
